Test results from the supplement of paper PMC10338343.
± gives the standard deviation.

Assays:
[1] = tested on: MILI (PIWIL2) piRISC loaded with piRNA #1 (26 nt); experiment: pre-steady-state target cleavage rate (min^-1); guide: piRNA #1 5'p-UGAGGUAGUAGGUUGUAUAGUAUCCA; higher = faster piRNA-guided slicing of the target; settings: auxiliary factor: 500 nM mouse GTSF1
Method in brief: (§1)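 The pre-steady-state cleavage rate came from a burst-and-steady-state fit to pooled data from three Cleave-'n-Seq trials, in which uncleaved targets were sequenced and normalised to depth and to weakly complementary targets. Each reaction held 0.1 nM transcribed, DNA-blocked target RNA library and 1 nM active affinity-purified piRISC carrying one synthetic guide, with or without 500 nM GTSF1 partner protein, in HEPES–potassium acetate buffer at 33 °C for 0–8 or 0–960 min. k3 was capped at 0.0001 min^-1.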

[2] = tested on: EfPiwi piRISC loaded with piRNA #1 (26 nt); experiment: pre-steady-state target cleavage rate (min^-1); auxiliary factor: 500 nM Ephydatia muelleri Gtsf1; guide: piRNA #1 5'p-UGAGGUAGUAGGUUGUAUAGUAUCCA; MIWI and MILI are mouse PIWI proteins and EfPiwi is from a freshwater sponge; tags in brackets are library labels; higher = faster piRNA-guided slicing of the target
Method in brief: as §1

Sequence	pre-steady-state target cleavage rate [1]	pre-steady-state target cleavage rate [2]
GGAGAGGAUACUAUACUAGCUACUACCUCA	0.113 ± 0.011	0.00387 ± 0.0029
GGAGUGGAAACUAUACAUCCUACUACCUCA	0.275 ± 0.024	0.0101 ± 0.0045
GGAGACCUAACUAUAUAACCUACUACCUCA	0.117 ± 0.015	0.0063 ± 0.0034
GGAGUGGAUACAAUACAACCUACUACCUCA	0.174 ± 0.0095	0.0165 ± 0.0068
GGAGACCAUACUAUACAACCUAGAUCCUCA	0.0232 ± 0.0082	0.00423 ± 0.0039
GGAGACGAUACUAUACAACCUACAAGCUCA	0.0171 ± 0.0086	0.00381 ± 0.0023
GGAGAGCAUACUAUACAACCUACUACCUGA	0.112 ± 0.017	0.00603 ± 0.0027
GGAGAGGAUACUAUACAACCUACUAUCUCA	0.131 ± 0.012	0.081 ± 0.036
GGAGUGGAUACAAUACAACCAACUACCUCA	0.00919 ± 0.0019	0.00289 ± 0.0015
GGAGACCAUACUAUACAACGUACUACCACA	0.0309 ± 0.0064	0.00321 ± 0.0029
GGAGUCGAUUCUAUACAACCUACUACCUCA	0.182 ± 0.01	0.00723 ± 0.0043
GGAGUGGUUACUAUACAACCUACUAGCUCA	0.0259 ± 0.0059	0.00221 ± 0.001
GGAGACGAUACUAUACAACCUACUACCUACA	0.178 ± 0.013	0.00797 ± 0.0032
GGAGUGGAUACUAUAAAACCUACUACCUCA	0.161 ± 0.0081	0.00522 ± 0.0025
GGAGACCAUACUAUACAACCUACUAGCCUCA	0.176 ± 0.024	0.00697 ± 0.0031
GGAGUGGAUAACUAUACAACCUACUACCUCA	0.0667 ± 0.0071	0.0101 ± 0.0044
GGAGUGGUUACUAUACAACCUUCUACCUCA	0.0099 ± 0.0024	0.00361 ± 0.0018
GGAGAGGAAACUAUACAACCUACAACCUCA	0.122 ± 0.03	0.00279 ± 0.0019
GGAGACCUAUCUAUACACCCUACUACCUCA	0.0257 ± 0.006	0.00728 ± 0.0037
GGAGACGAAACUAUACAACCUAGUACCUCA	0.0663 ± 0.021	0.0035 ± 0.0025

Sequence	pre-steady-state target cleavage rate [1]	pre-steady-state target cleavage rate [2]
GGAGACCAAUGUAUACAACCUACUACCUCA	0.0592 ± 0.01	0.0133 ± 0.0056
GGAGUGGAUACUAUACUACCUACUACCACA	0.143 ± 0.013	0.0024 ± 0.0017
GGAGACGAUACUUUACAACCAACUACCUCA	0.00466 ± 0.0023	0.00358 ± 0.0022
GGAGUCGUUACUAUACAACCUACUACCUCA	0.158 ± 0.011	0.0129 ± 0.0069
GGAGUGGAUACUAAACAACGUACUACCUCA	0.0219 ± 0.0031	0.00304 ± 0.0013
GGAGAGGAAACUAUACAACCUAGUACCUCA	0.0133 ± 0.0079	0.00323 ± 0.0013
GGAGACCAUACUAUACAACCUACGACCUCA	0.137 ± 0.018	0.00282 ± 0.0019
GGAGUGGAAACAAUACAACCUACUACCUCA	0.184 ± 0.018	0.00713 ± 0.0044
GGAGACCAUACUAUACCACCUACUACCUCA	0.157 ± 0.013	0.00807 ± 0.004
GGAGACGAUACUCUACAACCUACUACCUCA	0.176 ± 0.012	0.00744 ± 0.0035
GGAGAGGAUACUAUACAACCUACUACCACA	0.171 ± 0.017	0.00641 ± 0.0021
GGAGUGGAUACAAUACAUCCUACUACCUCA	0.256 ± 0.016	0.00574 ± 0.0025
GGAGAGGAUAUAUACAACCUACUACCUCA	0.165 ± 0.014	0.00764 ± 0.0042
GGAGACGAUACUAUACAUCCUAGUACCUCA	0.0834 ± 0.019	0.0031 ± 0.001
GGAGACGAUACUAUUCAACCUACUACCUCA	0.202 ± 0.013	0.00923 ± 0.0038
GGAGACGAUACAAUACAACCUACUACCUCA	0.158 ± 0.012	0.0117 ± 0.0044
GGAGAGGAUACUAUACACCUACUACCUCA	0.0354 ± 0.0068	0.0984 ± 0.042
GGAGUGGAUACUAUUCAACGUACUACCUCA	0.0305 ± 0.004	0.00373 ± 0.0014
GGAGACCUAUGCAUACAACCUACUACCUCA	0.0358 ± 0.0081	0.0042 ± 0.0037
GGAGACGAUACUAUUCAACCUUCUACCUCA	0.0105 ± 0.0025	0.00443 ± 0.0025

Sequence	pre-steady-state target cleavage rate [1]	pre-steady-state target cleavage rate [2]
GGAGACCUUACUAUACAACCUACUACCUCU [g2:g22:cont:t1U]	0.177 ± 0.017	1.04 ± 0.39
GGAGUGGAUGACUAUACAACCUACUACCUCA	0.0838 ± 0.019	0.00475 ± 0.0037
GGAGUGGAUACUAUACAACCUACCUACCUCA	0.128 ± 0.0098	0.00423 ± 0.0017
GGAGAGGAUACUUUUCAACCUACUACCUCA	0.145 ± 0.011	0.00409 ± 0.004
GGAGACCAUACUAUUCAACGUACUACCUCA	0.019 ± 0.0049	0.00247 ± 0.0019
GGAGUGGAUACUGUACAACCUACUACCUCA	0.178 ± 0.0077	0.109 ± 0.039
GGAGACCAUACUAUACAACCUAAUACCUCA	0.117 ± 0.018	0.00857 ± 0.0039
GGAGAGCAUACUAUUCAACCUACUACCUCA	0.217 ± 0.017	0.00555 ± 0.0041
GGAGUGGAUAGCUAUACAACCUACUACCUCA	0.0528 ± 0.0074	0.00584 ± 0.0033
GGAGUGGAUACUAUCAACCUACUACCUCA	0.186 ± 0.0098	0.0872 ± 0.035
GGAGUCGAUACUAUACAACCAACUACCUCA	0.0053 ± 0.0019	0.00517 ± 0.002
GGAGACCUAACUAUACAUCCUACUACCUGA	0.116 ± 0.039	0.00344 ± 0.0029
GGAGUGGAUACUAUACAUCCUACUACCUCA	0.267 ± 0.014	0.124 ± 0.044
GGAGUGGAUACAAUACAACCUACAACCUCA	0.0772 ± 0.01	0.00248 ± 0.0013
GGAGAGGCUACUAUACAACCUACUACCUCA	0.182 ± 0.017	0.0629 ± 0.022
GGAGACCAUACUAUAUCAACCUACUACCUCA	0.0898 ± 0.011	0.0136 ± 0.0068
GGAGAGGAUACUAUUACAACCUACUACCUCA	0.167 ± 0.012	0.0933 ± 0.04
GGAGACGAUACUAUACAACCUACUUCCUCA	0.0885 ± 0.024	0.00431 ± 0.0018
GGAGUGGAUACUAUAGAACCUUCUACCUCA	0.00415 ± 0.0015	0.00334 ± 0.0018
GGAGACGAUACUAUACAACCUACUACCCUCA	0.176 ± 0.021	0.00506 ± 0.0015
